Most compounds without a hit are left out; they make up all but 2.1% or so of the library.
Ba/F3 V617F tox: loss of viability in JAK2V617F-driven Ba/F3 cells; inhibition, % at 5.6 µM; 1.1% of 220,000 active; Ba/F3 EpoR-JAK2V617F viability, ATP luminescence;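 active = inhibition above the campaign mean plus 3 SD over all tested compounds, cut at about 24% in these data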;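 also: cytokine-independent growth of Ba/F3 cells driven by EpoR plus mutant JAK2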
aSyn UTR inh: 5' untranslated region of α-synuclein, MLPCN primary screen | alpha-synuclein 5'UTR reporter, inhibitor activity | 0.82% of 300,000 active | inhibition, % (tested at 7.5 µM); in the data active = inhibition above about 60%;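 also: H4 neuroglioblastoma cells stably carrying SNCA 5'UTR luciferase fusion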
KLF5 inh: kruppel-like factor 5 inhibition; DLD-1 KLF5 promoter-luciferase reporter, luminescence; inhibition, % at 5 µM; 0.23% of 290,000 active;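 active = inhibition above a per-plate limit of that plate's mean compound inhibition plus 3 SD, cut at about 60% in these data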;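 also: higher means less KLF5 promoter-driven luciferase light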
IEC-6 tox: IEC-6 cytotoxicity, counter-screen for KLF5 inhibitors; luminescence viability; inhibition, % at 5 µM; 0.78% of 290,000 active; in the data active = inhibition above about 22%
BaF3 tox: reduces parental Ba/F3 cell viability, JAK2V617F counter-screen; inhibition, % at 5.6 µM; 1.1% of 220,000 active; CellTiter-Glo ATP luminescence;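 active = inhibition above a per-campaign cutoff, the mean inhibition of all tested compounds plus 3 SD, cut at about 27% in these data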
APP 5UTR inh: APP translation inhibition; SH-SY5Y APP 5'UTR-luciferase reporter, luminescence; inhibition, % at 2 µM; 0.82% of 190,000 active; AID 1285;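 active = inhibition above a set limit, derived from the sample mean plus 3 SD, cut at about 45% in these data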
Each line names hits and unclear results; the compound was inactive in the other large screens.

CC(OC(=O)c1ccc2c(=O)n3c(nc2c1)CCC3)C(=O)NC1CCCCC1C (centres undefined)	none (no result: Ba/F3 V617F tox, BaF3 tox, APP 5UTR inh)
COCCn1c(SCC(=O)Nc2ccccc2OC)nnc1-c1ccco1	none (no result: Ba/F3 V617F tox, BaF3 tox, APP 5UTR inh)
CCOC(=O)C1CCN(C(=O)c2cc(S(=O)(=O)N3CCc4ccccc43)ccc2OC)CC1	none (no result: Ba/F3 V617F tox, KLF5 inh, IEC-6 tox, BaF3 tox, APP 5UTR inh)
CCOC(=O)N1CCN(C(=O)CSc2nc3c([nH]c4ccccc43)c(=O)n2CC)CC1	none (no result: Ba/F3 V617F tox, BaF3 tox, APP 5UTR inh)
CC(C)N=c1scc(-c2ccco2)n1/N=C/c1ccc(O)c(O)c1	Ba/F3 V617F tox 96.0, BaF3 tox 73.4 (no result: aSyn UTR inh)
Cc1noc(C)c1COc1ccc(CC(=O)NCc2ccccc2)cc1	Ba/F3 V617F tox 72, aSyn UTR inh 72, IEC-6 tox 79, BaF3 tox 73, APP 5UTR inh 86
COc1cc2c(cc1OC)C(C)N(C(=O)c1nccnc1C(=O)O)CC2 (centres undefined)	none (no result: APP 5UTR inh)
Cc1ccc(C(=O)Nc2ccc3ccccc3c2)cc1	aSyn UTR inh 66, KLF5 inh 72 (no result: Ba/F3 V617F tox, BaF3 tox, APP 5UTR inh)
COc1cc(CCC(=O)OCC(=O)Nc2ccc(F)c(F)c2)cc(OC)c1OC	none (no result: Ba/F3 V617F tox, BaF3 tox, APP 5UTR inh)
COc1ccccc1NS(=O)(=O)c1cc(-c2cnc(C3CC3)o2)ccc1C	none (no result: Ba/F3 V617F tox, BaF3 tox, APP 5UTR inh)
O=C(/C=C\Nc1ccc2c(c1)OCO2)c1ccccn1	aSyn UTR inh 117.6
COc1ccc(N=c2cc(-c3ccc(OC)cc3)oc3ccccc23)cc1	none
CCOc1ccc(NS(=O)(=O)c2ccc(-c3cnc(C4CC4)o3)cc2)cc1	none (no result: Ba/F3 V617F tox, BaF3 tox, APP 5UTR inh)
O=S(=O)(c1cccc(C(F)(F)F)c1)N1CCCC1c1cccnc1 (centres undefined)	BaF3 tox 32.1 (no result: APP 5UTR inh)
CC(C)(C)c1ccc(CN2C3=NCCCN3c3ccccc32)cc1	Ba/F3 V617F tox 45.8, BaF3 tox 45.8
O=Cc1cc(Br)c(OC(=O)N2CCOCC2)c(Br)c1	none (no result: Ba/F3 V617F tox, BaF3 tox, APP 5UTR inh)
Cc1nc(C(F)(F)F)c(C(=O)N/N=C(\N)c2ccccn2)s1	APP 5UTR inh 57
Cn1cc(CNCc2ccc(OC(F)(F)F)cc2)c(-c2ccc3c(c2)OCCO3)n1	Ba/F3 V617F tox 47, BaF3 tox 40
CCc1c(C)[nH]n(-c2nc(-c3ccccc3)cs2)c1=O	none
CCCNC(=O)c1cc2c3ccccc3n(C)c2s1	none (no result: APP 5UTR inh)
CC(C)(C)c1cc(C2=CSC3=NCCN23)cc(C(C)(C)C)c1O	none (no result: Ba/F3 V617F tox, BaF3 tox, APP 5UTR inh)
CCCc1n(CC(O)COCC2CC=CCC2)c2ccccc2[n+]1C (centres undefined)	Ba/F3 V617F tox 33, BaF3 tox 66
C/C(=N\NC(=O)C1CCCN(S(=O)(=O)c2ccccc2)C1)c1ccccn1 (centres undefined)	aSyn UTR inh 67, APP 5UTR inh 46
CCOc1ccc(Cc2nc(N)nc(N)n2)cc1	none
Cc1ccc(CC(=O)NCc2ccc(F)cc2)cc1	Ba/F3 V617F tox 35, IEC-6 tox 50, BaF3 tox 58
COc1ccccc1NC(=O)CN(c1ccccc1)S(=O)(=O)c1ccccc1	none (no result: Ba/F3 V617F tox, BaF3 tox, APP 5UTR inh)
O=C(Cc1ccc([N+](=O)[O-])cc1)N/N=C/c1ccc([N+](=O)[O-])o1	aSyn UTR inh 89
Cc1cc(C(=O)CSc2nnc(-c3cccs3)n2Cc2ccccc2)c(C)n1C	none
COc1cc(C)c(C(=O)CC(=O)c2c(C)cc(OC)cc2C)c(C)c1	aSyn UTR inh 72 (no result: Ba/F3 V617F tox, KLF5 inh, IEC-6 tox, BaF3 tox, APP 5UTR inh)
COc1ccc(CC(=O)Nc2ccccc2NC(=O)Cc2ccc(OC)cc2)cc1	none (no result: Ba/F3 V617F tox, BaF3 tox, APP 5UTR inh)
Cc1ccc(NC(=O)c2ccc(CNS(=O)(=O)c3cccc(C(F)(F)F)c3)cc2)cc1	BaF3 tox 33
CC(=O)c1ccccc1OCCOCCOCCOc1ccccc1C(C)=O	aSyn UTR inh 67
Nc1ccc(N2CCCCCC2)cc1	Ba/F3 V617F tox 43.1, BaF3 tox 58.9 (no result: aSyn UTR inh)
O=C(CCCN1C(=O)/C(=C/c2ccccc2Cl)SC1=S)NNC(=O)c1ccccc1Cl	aSyn UTR inh 100
COc1ccc(C2=NCN(c3ccc(C)cc3)C(=S)N2)cc1	none
Cc1cc(NC(=O)CSc2nc(C(C)(C)C)nc3ccccc23)no1	APP 5UTR inh 49
Cc1ccc(S(=O)(=O)NC(=NC2CCCCC2)c2ccc(Cl)cc2)cc1	none (no result: Ba/F3 V617F tox, BaF3 tox, APP 5UTR inh)
COc1ccc(CN2C(=NC(=O)C3CCCCC3)SC3CS(=O)(=O)CC32)cc1 (centres undefined)	none (no result: Ba/F3 V617F tox, BaF3 tox, APP 5UTR inh)
COc1ccc(N=C2S/C(=C\c3ccc(Cl)c([N+](=O)[O-])c3)C(=O)N2CCN(C)C)cc1	aSyn UTR inh 81 (no result: Ba/F3 V617F tox, BaF3 tox, APP 5UTR inh)
O=C(N/N=C/c1ccc[nH]1)c1ccc(COc2cccc3cccnc23)cc1	Ba/F3 V617F tox 87, aSyn UTR inh 104, IEC-6 tox 39, BaF3 tox 80, APP 5UTR inh 46
CC[N+](C)(C)CCN(Cc1ccc(Cl)cc1)c1ccccn1	Ba/F3 V617F tox 27.3, BaF3 tox 38.6
CCC(=O)NC(c1ccc(C)cc1)c1cc([N+](=O)[O-])c2cccnc2c1O (centres undefined)	aSyn UTR inh 64
Clc1ccc(CN2C3=NCCN3c3ccccc32)cc1	BaF3 tox 62.3
COc1ccc(CCC(=O)NCCS(=O)(=O)N2CCN(c3ccc(OC)cc3)CC2)cc1	none (no result: Ba/F3 V617F tox, BaF3 tox, APP 5UTR inh)
O=C1c2cccc3cccc(c23)C(=O)N1Cc1cccnc1	none (no result: APP 5UTR inh)
COc1ccc(CCNC(=O)c2ccc(NS(=O)(=O)c3ccc4[nH]c(=O)[nH]c4c3)cc2)cc1	none (no result: Ba/F3 V617F tox, KLF5 inh, IEC-6 tox, BaF3 tox, APP 5UTR inh)
O=c1oc2ccc(Cl)cc2nc1/C=C(\O)c1cccs1	Ba/F3 V617F tox 36.2, BaF3 tox 38.4 (no result: APP 5UTR inh)
CSc1ccc(COC(=O)c2cc([N+](=O)[O-])ccc2N2CCOCC2)cc1	aSyn UTR inh 67 (no result: Ba/F3 V617F tox, KLF5 inh, IEC-6 tox, BaF3 tox, APP 5UTR inh)
COC(=O)c1sccc1N/N=C/c1cccc(OC)c1O	none
Cc1ccccc1COC(=O)c1cc([N+](=O)[O-])ccc1N1CCOCC1	none (no result: Ba/F3 V617F tox, BaF3 tox, APP 5UTR inh)
CC(=O)N1CCc2cc(S(=O)(=O)NCCCN3CCN(Cc4ccccc4)CC3)ccc21	APP 5UTR inh 63.3
COc1cc(Cl)c(C)cc1NC(=S)NN	none
CSc1cccc(CN2CCC(n3nccc3NC(=O)C3CC3)CC2)c1	none (no result: Ba/F3 V617F tox, BaF3 tox, APP 5UTR inh)
C/C(=N\NC(=O)c1ccc(NS(=O)(=O)c2cccs2)cc1)c1ccncc1	none
CCSc1nsc(NC(=O)Nc2ccccc2F)n1	none (no result: Ba/F3 V617F tox, BaF3 tox, APP 5UTR inh)
COc1ccc(N=C2C(=Nc3ccc(OC)cc3)N(c3ccc(OC)cc3)C(=S)N2C(=O)c2ccc(OC)cc2)cc1	none
Cc1[nH]n(-c2nc(-c3ccc(Cl)cc3)cs2)c(=O)c1N=Nc1ccc(O)cc1	APP 5UTR inh 53.5
CCCCCc1ccc(OCCOCCn2c[n+](C)c3ccccc32)c(CCCCC)c1	Ba/F3 V617F tox 100.8, BaF3 tox 81.5
CCCCOCCCNc1ncnc2c1[nH]c1ccccc12	Ba/F3 V617F tox 64.0, BaF3 tox 61.0
CCOc1cc(C2C3=C(CCCC3=O)N(C)C3=C2C(=O)CCC3)cc(Cl)c1O	Ba/F3 V617F tox 58, BaF3 tox 58
CC1CSC(N(C(=O)c2ccc(S(C)(=O)=O)cc2)c2ccc(Cl)cc2)=N1 (centres undefined)	none (no result: Ba/F3 V617F tox, BaF3 tox, APP 5UTR inh)

High-throughput results (PubChem)
